Reference: PubChem BioAssay AID602310 (National Center for Advancing Translational Sciences (NCATS), 2012)
Among all 410,000 compounds or so, about 310 (0.076%) were called active. Not shown: some 2% with an inconclusive outcome. The list comes from a sample in which actives are over-represented; it also holds similar structures and randomly drawn compounds. A number with no mark means an inactive call. Calls follow the shape of the dose curve; as a rule, active = well fitted curve in the direction sought with a large enough effect; inconclusive = small, poorly fitted or top-dose-only effect; inactive = flat fitted curve, though single readings scatter.

Target: DNA dC->dU-editing enzyme APOBEC-3G (Homo sapiens) (UniProt Q9HC16)
Sequence (Q9HC16 whole entry, looked up): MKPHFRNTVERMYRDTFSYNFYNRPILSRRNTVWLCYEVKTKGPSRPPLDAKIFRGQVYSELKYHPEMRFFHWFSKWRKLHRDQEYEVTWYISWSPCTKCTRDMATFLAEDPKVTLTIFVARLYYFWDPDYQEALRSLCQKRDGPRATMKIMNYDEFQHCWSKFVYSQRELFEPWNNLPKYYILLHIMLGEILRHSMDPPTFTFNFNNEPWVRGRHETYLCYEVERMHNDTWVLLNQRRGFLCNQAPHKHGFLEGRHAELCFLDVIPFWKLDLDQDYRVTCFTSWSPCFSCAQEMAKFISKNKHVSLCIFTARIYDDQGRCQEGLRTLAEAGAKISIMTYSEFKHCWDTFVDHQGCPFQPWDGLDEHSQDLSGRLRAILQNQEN
Assay: qHTS for Inhibitors of Vif-A3G Interactions: qHTS; also: nearly all actives have a fitted effect of over 60% in size;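 as to activity, negative = active: hits raise eYFP signal because A3G escapes Vif-driven loss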
Details: HeLa A3G-eYFP + Vif (tagged APOBEC3G with the HIV-1 protein that degrades it), YFP fluorescence, overnight; series mostly up to 46.1 µM; activity, negative = active: at the top concentration
Text: The recent discovery and characterization of host restriction factors, which provide a potent defense to invading retroviruses, has provided new targets for antiviral drug development. APOBEC3G (A3G) and APOBEC3F (A3F) are potent cytidine deaminases that block HIV-1 replication; HIV-1 expresses the Vif protein, which counteracts A3G and A3F by binding to them and inducing their proteasomal degradation. The Vif-A3G and Vif-A3F interactions provide two potential targets for development of small molecules which can interfere with the ability of Vif to degrade A3G or A3F. […] To identify inhibitors that can interfere with Vif mediated degradation of A3G and A3F, we have developed Hela cell lines that stably express A3G or A3F tagged with eYFP at the C-terminal end (A3G-eYFP or A3F-eYFP, respectively) and Vif. In the absence of an inhibitor, Vif induces degradation of A3G-eYFP and A3F-eYFP, and the cells are not fluorescent. In the presence of an inhibitor, it is expected that Vif will be unable to degrade A3G-eYFP and/or A3F-eYFP, resulting in an increase in yellow fluorescence. In this assays Vif A3G was screened against the Molecular Library Small Molecule Repository (MLSMR). NIH Chemical Genomics Center [NCGC] NIH Molecular Libraries Probe Centers Network [MLPCN] MLPCN Grant: MH093245 Assay Submitter (PI): Vinay Pathak, National Cancer Institute
5 uL of 700 cells/well of A3G-YFP cells are dispensed into black, clear bottom plates. The plates are incubated overnight at 37 deg C. 23 nL of compounds are added by pintool. The plates are incubated overnight at 37 deg C and then read on the TTP Acumen (Ex 488/ Em 500-530).
% is scaled to controls: 0 for no effect and ±100 for the full control effect; potency is read from the fitted curve at half-maximal effect.

Point of comparison: Cc1ccc2nc(/C(C#N)=C/c3ccccc3F)[nH]c2c1, “activity, negative = active” value -5.05%. Against it:
- O=C(c1cnn2c1NC(=C1CC1)C=C2C(F)F)N1CCc2ccccc2C1 — higher, 2.57%
- Cc1cccc(CNC(=O)c2cnc3sc(N4CCCCC4)nn3c2=O)c1 — higher, 2.64%
- Cc1ccccc1NC(=O)Cn1c(=O)n(Cc2ccco2)c(=O)c2ccc(C(=O)NC3CCCC3)cc21 — higher, -3.97%
- CCOC(=O)c1ccc(NC(=O)c2c(NCc3cccs3)sc3c2CCCC3)cc1 — higher, 5.26%
- CN(C)c1ccc(/C=C/c2sc3ccccc3[n+]2C)cc1 — higher, 3.75%
- CC(C)Sc1oc(-c2cccs2)nc1S(=O)(=O)c1ccc(Cl)cc1 — higher, -1.22%
- CCOC(=O)C1CCC(CN(Cc2ccc(OC)cc2)S(=O)(=O)c2ccc(F)c(C(=O)Nc3cc(C)ccc3C)c2)CC1 (stereo not given) — higher, -1.77%
- CC(C)c1ccc(NC(=O)Cn2c3ncccc3c(=O)n2-c2ccccc2)cc1 — higher, 1.84%
- CC(C)(C)c1ccc(C(=O)C[N+]2(C)CCCc3ccccc32)cc1 (stereo not given) — higher, 1.9%
- Cc1cccc(N2CCN(S(=O)(=O)c3ccc4[nH]c5c(c4c3)CCCCC5)CC2)c1C — higher, -0.718%
- O=C1NC(c2ccccc2)Oc2ccccc21 (stereo not given) — higher, 0.257%
- C=CCOc1cccc(C2NC(=O)c3ccccc3O2)c1 (stereo not given) — lower, -7.4%
- COc1ccc(S(=O)(=O)NCC(c2ccc(N(C)C)cc2)N2CCc3ccccc32)cc1OC (stereo not given) — higher, 3.67%
- COc1cccc(NC(=O)Nc2ccc3c(c2)N(C)C(=O)c2ccccc2S3)c1 — lower, -13%
- O=C(Nc1cc(C(F)(F)F)ccc1Cl)c1cc2nc(-c3ccc4c(c3)OCO4)cc(C(F)(F)F)n2n1 — higher, 0.316%
- CC(C)(C)NC(=O)CSc1nc(-c2ccc(F)cc2)cc(C(F)(F)F)n1 — higher, 1.1%
- CCOc1ccc(S(=O)(=O)c2cn(Cc3ccccc3)c3ccc(OCC)cc3c2=O)cc1 — lower, -5.11%
- CC(NC(=O)c1cc2c(=O)n3ccccc3nc2n(C(C)C)c1=N)c1ccccc1 (stereo not given) — higher, 2.26%
- CCN(CC)N=Nc1cccc(NC(C)=O)c1 — higher, 6.85%
- CC1CC1C(=O)OCC(=O)Nc1cccc(F)c1 (stereo not given) — higher, -0.831%
- COc1ccc(/C=C/c2ccnc3ccccc23)cc1OC — lower, -9.81%
- Cc1cccc(NC(=O)c2nnn(CC(=O)Nc3ccc(C(C)C)cc3)c2N)c1C — higher, 3.32%
- C/C=C/NNC(=O)Cc1ccc(OC)cc1 — lower, -19.1%
- CO[C@H]1O[C@@H]2O[C@@]3(C)CC[C@@H]4[C@@H](C)CC[C@@H]([C@H]1C)[C@@]24OO3 — higher, -4.35%
- CCOc1ccc(-c2cc3nc(C4CCN(C(=O)OC(C)(C)C)CC4)c(C(=O)Nc4ccc(C(=O)OC)cc4)cn3n2)cc1 — higher, 0.118%
- CS(=O)(=O)c1ccc(-c2nnc(NC(=O)c3ccc4c(c3)OCCO4)o2)cc1 — higher, 5.26%
- CCCCCn1c(=O)[nH]c2cc(C(=O)Nc3ccc(F)cc3)ccc2c1=O — higher, 3.51%
- N#Cc1ccc[n+](CC(=O)c2ccc(O)c(O)c2)c1 — higher, 1.87%
- COc1ccc(CN2CCC(=O)c3ccccc3S2(=O)=O)cc1 — higher, -0.629%
- Cc1c(CCO)sc[n+]1CC(=O)c1ccc2ccccc2c1 — higher, 0.145%
- O=C(CSc1nc(-c2cccc(F)c2)[nH]c1-c1ccccc1)Nc1ccc2c(c1)OCO2 — higher, 1.68%
- NC(=O)Nc1ccc(/C=C/c2ccnc3ccccc23)cc1 — lower, -8.22%
- CCN(CC)/[N+]([O-])=N/OCOC(=O)Cc1c(C)n(C(=O)c2ccc(Cl)cc2)c2ccc(OC)cc12 — higher, -2.29%
- COc1cc(C)ccc1OCCSc1nc2ccc(NC(=O)c3ccc(C)cc3)cc2s1 — higher, -1.22%
- CC(=O)c1ccc[n+](C(C)CCC(C)[n+]2cccc(C(C)=O)c2)c1 (stereo not given) — higher, 4.94%
- CCCN1C(=O)C(O)(CC(=O)c2ccc(CC)cc2)c2cc(Br)ccc21 (stereo not given) — higher, 4.05%
- O=C(Nc1ccccc1C(F)(F)F)c1nc(S(=O)(=O)Cc2ccccc2F)ncc1Cl — lower, -25.9%
- Cc1cccc(N2CCN(C(=O)CCSCc3ccccc3F)CC2)c1C — higher, 3.33%
- CN(CCC#N)c1ccc(C=O)cc1 — higher, 2.45%
- Cc1ccc(-c2nn3c(=O)cc(CN4CCN(S(=O)(=O)c5ccc(Cl)cc5)CC4)nc3s2)cc1 — higher, -0.363%
- CC1(C)Cc2ccccc2-c2c[nH]c(=O)n21 — higher, 1.1%
- COc1cc(NC(=O)CN2CCN(S(=O)(=O)c3ccc(Br)cc3)CC2)cc(OC)c1 — higher, 6.1%
- Cc1cc(NC(=O)C2CCC(CNS(=O)(=O)c3ccc(Br)s3)CC2)ccc1Br (stereo not given) — higher, 0.952%
- Cc1ccc(NC(=O)CCCn2c(=O)c3cccn3c3ccccc32)cc1Cl — higher, 4.11%
- O=C1COc2ccc(-c3csc(-c4ccc(Cl)cc4)n3)cc2N1 — higher, -0.481%
- CN(C)c1ccc(C=Nc2ccc(/C=C/c3ccnc4ccccc34)cc2)cc1 — lower, -29.8%
- CCOC(=O)c1ccc(-c2ccc(/C=C(\C#N)C(=O)Nc3ccc(C)cc3)o2)cc1 — higher, 2.39%
- Cc1c(C(=O)Nc2cccc(Cl)c2)oc2ccc(S(=O)(=O)N3CCOCC3)cc12 — higher, -4.72%
- CS(=O)c1ccc(/C=C2\C=Cc3ccccc32)cc1 (stereo not given) — higher, -4.01%
- OCC(O)C(O)C(O)C(O)C=Nc1ccc(/C=C/c2ccnc3ccccc23)cc1 (stereo not given) — lower, -13.5%
- C=COC(=O)N1CCN(/[N+]([O-])=N/Oc2ccc([N+](=O)[O-])cc2[N+](=O)[O-])CC1 — lower, -11.3%
- SCc1nc2ccc(Cl)cc2[nH]1 — lower, -15.9%
- CCC(=O)N1CCc2cc(Br)cc(S(=O)(=O)CCC(=O)NCc3ccccc3OC)c21 — higher, 0.639%
- O=C(CCSCc1cccc(F)c1)NCc1ccccc1 — higher, 1.45%
- O=C1C[C@H]2C=CCc3cccc(c32)CN1Cc1ccccc1 — higher, 1.8%
- CN1CCN(/[N+]([O-])=N/Oc2ccc([N+](=O)[O-])cc2[N+](=O)[O-])CC1 — higher, -2.57%
- O=C1CCC[C@@H]2C[C@@]3(C[C@@H]4CCN1[C@H]24)Nc1ccccc1NC3=NCc1ccccc1 — higher, -3.5%
- CCC(C)NC(=O)Cn1c(=O)n(-c2ccc(Cl)cc2)c(=O)c2c3c(sc21)CCCC3 (stereo not given) — higher, -2.77%
- Cc1ccc(CSc2oc(-c3cccs3)nc2S(=O)(=O)c2ccc(C)cc2)cc1 — lower, -5.68%
- CC1(C)C=Cc2c(ccc(C(=O)/C=C/c3ccccc3)c2O)O1 — higher, -4.83%
- Cc1nc2nc(SCC(=O)N(Cc3ccccc3)C(C)C)nn2c(C)c1Cc1ccccc1Cl — higher, -4.58%
- C=C1C=C(C(F)F)n2ncc(C(=O)NCCc3ccccc3OC)c2N1 — higher, 1.18%
- O=C1O/C(=C\c2ccc(O)cc2)C(O)=C1c1ccc(O)cc1 — higher, 0.495%
- Cc1ccc(C)c(Cn2c(C(=O)O)c(CNCc3cccs3)c3ccccc32)c1 — higher, 5.36%
- CCN(CC)c1ccc(/C=C/c2c(C)cnc3ccc(C)cc23)cc1 — lower, -14.3%
- CCOc1cccc(CC(=O)N2CCc3c([nH]c4ccccc34)C2c2ccc(OC)cc2)c1OCC (stereo not given) — higher, 5.45%
- CCc1cccc(CC)c1NC(=O)Cn1c(=O)c(-c2cc(C)ccc2NC(C)=O)nc2ccccc21 — higher, 2.05%
- CCN1CCN(CCCNC(=O)c2ccc3c(c2)sc2nc(-c4ccc(OC)cc4)cn23)CC1 — higher, 1.57%
- COc1ccc(N2CCN(c3nc(-c4ccccc4F)nc4ccccc34)CC2)cc1 — higher, 1.44%
- CC(C)(C)OC(=O)N(Cc1ccco1)S(=O)(=O)c1ccccc1Br — higher, -2.34%
- Nc1ncnc2nnsc12 — higher, -0.535%
- Clc1cccc[n+]1CCCC[n+]1ccccc1Cl — higher, -3.41%
- O=C(NCC(c1ccco1)S(=O)(=O)c1cccs1)c1ccc(F)cc1 (stereo not given) — higher, -0.334%
- COc1ccc(-c2nc(=N)sn2-c2ccccc2)cc1 — lower, -12.4%
- Cc1ccccc1NC(=O)c1c(NC(=O)c2ccccc2F)sc2c1CCC(C)C2 (stereo not given) — higher, 2.58%
- COc1ccc(-c2[nH]c3c(c2-c2c(-n4cccc4)n(C)c(=O)n(C)c2=O)c(=O)n(C)c(=O)n3C)cc1 — higher, 4.14%
- OC(CBr)CN1CCCCC1 (stereo not given) — higher, 2.13%
- CN(C(=N)N)c1ccc(/C=C2\C=Cc3ccccc32)cc1 — higher, 0.609%
- Cc1cccn2c(=O)c3cc(C(=O)NC(C)c4ccccc4)c(=N)n(CCCO)c3nc12 (stereo not given) — higher, 1.93%
- COC(=O)c1ccc(OC)c(Cn2c(=O)n(Cc3ccccc3)c(=O)c3c2c2cc(OC)ccc2n3C)c1 — lower, -5.74%
- CCOC(=O)c1scc(-c2ccc(C)cc2)c1S(=O)(=O)Nc1cc(C)ccc1C — higher, 2.25%
- COc1ccc(OCC(=O)Nc2cccc(C(=O)OCc3cc(=O)n4nc(C)sc4n3)c2)cc1 — higher, 1.27%
- CCOc1ccc(N(CC)S(=O)(=O)N2CCCC(C(=O)Nc3ccc(C(C)=O)cc3)C2)cc1 (stereo not given) — higher, 3.2%
- Cc1ccc(S(=O)(=O)c2nc(-c3ccco3)oc2SCC(=O)Nc2ccc(F)cc2)cc1 — higher, -4.15%
- COc1ccc(CNC(=O)c2ccc3c(c2)nc2n3CCOC2)c(OC)c1 — higher, 2.94%
- COC(=O)c1cc(NC(=O)CCS(=O)(=O)c2cc(Br)cc3c2N(C(=O)C2CC2)CC3)cc(C(=O)OC)c1 — higher, 1.17%
- CCCCN(CC)CCCNC(=O)Cn1ncc2c([nH]c3ccc(C)cc32)c1=O — higher, 1.92%
- O=C(Nc1ccccc1F)C(c1ccccc1)N1Cc2ccccc2C1=O (stereo not given) — higher, -0.9%
- OC(Cc1ccc2ccccc2n1)c1ccc(Cl)c(Cl)c1 (stereo not given) — higher, -0.459%
- Cc1c(-c2nsc(NC(=O)c3cccc(Cl)c3)n2)nnn1-c1ccccc1C(F)(F)F — higher, 4.58%
- CN(C)c1ccc(/C=C2\C=Cc3ccccc32)cc1Br — higher, -3.17%
- CCn1c(=O)c(=O)n(CC)c2cc(N3CCCCC3)c(NC(=O)c3cccc(F)c3)cc21 — higher, 0.845%
- CN(C)c1ccc(/C=N\Nc2ccc([N+](=O)[O-])cc2[N+](=O)[O-])cc1Cl — higher, 3.64%
- CC1CCc2noc(NC(=O)c3ccc([N+](=O)[O-])cc3)c2C1 (stereo not given) — higher, -0.497%
- Cc1cc(NS(=O)(=O)c2ccc3oc(=O)c4ncn(C)c4c3c2)ccc1Br — lower, -20.5%
- Cc1cc(C)c2oc(C(=O)Nc3c(C(=O)Nc4ccccc4)oc4ccccc34)cc(=O)c2c1 — higher, 3.43%

For O=C1NC(c2cccc(Cl)c2)Nc2ccccc21 (stereo not given), the Potency was 11.2 µM (active).
With CCN(CC)C(=O)CSC(Nc1cccc(F)c1)=C(C#N)C#N the Potency was 12.6 µM (active).
Cc1ccc2nc(/C(C#N)=C/c3ccc(-c4ccc(C(=O)OC(C)C)cc4)o3)[nH]c2c1 was tested, and the Potency was 2 µM (active).
